Laboratory results published in PubChem BioAssay.
Entries with a potency or affinity are not part of this list. Records with an inconclusive call do not appear. Calls of active or inactive are those of the source. Unless noted, how the calls were made is not given here.

Assays:
[1] = RMG-1 ovarian cancer cell viability loss – cherry-pick, dose response (AID 687029;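 active means signal drop whose fitted half-maximal concentration is at most twice the top valid dose, in every test run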;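 further: cells exposed to compound for 96 hours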)
[2] = CMV-driven luciferase expression suppression in HEK293 – cell-based, luminescence, dry powder, counter-screen for Pax8 inhibitor project, dose response (AID 743020;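 active means signal-lowering compounds whose fitted half-maximal concentration is at or below twice the top tested dose in every run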;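 further: HEK293 cells stably expressing the CMV luciferase reporter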)
[3] = general cell-killing toxicity readout – plate reader, dry powder samples, cytotoxicity control for PAX8 inhibitor project, dose response (AID 743021)
[4] = IGROV1 cell killing – plate reader, dry powder samples, PAX8 inhibitor project, dose response (AID 743043);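 further: more negative means fewer viable cells or more cytotoxicity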
[5] = toxicity toward immortalized ovarian surface epithelium – cell-based, plate reader, dry powder samples, cytotoxicity control for PAX8 inhibitor project, dose response (AID 743045);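 further: 0% = neutral control median and -100% = positive control median; more negative values mean more cell killing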
[6] = A2780 cell killing – plate reader, dry powder samples, cytotoxicity control, dose response (AID 743046);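 further: 0% = neutral control wells and -100% = cytotoxic reference compound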
[7] = OVCAR-3 cell viability loss – plate reader, dry powder samples, PAX8 inhibitor project, dose response (AID 743044); conditions: max activity: at 35 µM, stronger effect = lower value unless noted
[8] = A549 cell cytotoxicity, dose response, cytotoxicity control, plate reader, cherry-pick, antagonist series (AID 743412);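 further: 0% = neutral control wells and -100% = positive control wells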
[9] = OVCAR8 cell viability loss – plate reader, dry powder samples, PAX8 project, dose response (AID 743197)
[10] = toxicity toward HepG2 liver cells – cell-based, plate reader, cherry-pick, antagonist series, cytotoxicity control, dose response (AID 743416);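 further: 0% = neutral control wells and -100% = positive control wells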
[11] = target: Melanocortin receptor 4 (Homo sapiens) (UniProt P32245); experiment: blockade of melanocortin 4 receptor signaling – cell-based, plate reader, cherry pick, counter-screen for LGR2 antagonist project, dose response (AID 743444)

Measured: max activity

C[C@H]1CN([C@@H](C)CO)C(=O)Cc2cc(NC(=O)C3CC3)ccc2O[C@@H]1CN(C)Cc1ccc(-c2ccccc2)cc1
inactive: [1] | [2] | [3] | [4] | [5]

C[C@@H]1CN([C@H](C)CO)C(=O)c2cc(NC(=O)Nc3ccc(C(F)(F)F)cc3)ccc2O[C@@H](C)CCCCO[C@@H]1CN(C)C(=O)c1ccccc1
inactive: [1] | [2] | [3] | [4] | [5] | [6]

Cc1cc(C)c2sc(NNC(=O)c3ccc(S(=O)(=O)N4CCc5ccccc5C4)cc3)nc2c1
inactive: [1] | [2] | [3] | [5]

Cc1ccc(S(=O)(=O)Nc2ccc3c(c2)C(=O)N([C@@H](C)CO)C[C@@H](C)[C@H](CN(C)Cc2ccc(C(F)(F)F)cc2)OCCCC[C@H](C)O3)cc1
inactive: [1] | [2] | [3] | [4] | [5] | [6]

Cc1ccc(-c2csc(NC3OC(=O)c4ccccc43)n2)cc1 (stereo unspecified)
inactive: [1] | [2] | [3] | [4] | [6]

Cc1ccc2cccc(NS(=O)(=O)c3ccccc3)c2n1
inactive: [1] | [2] | [3] | [7]

O=C(NCCc1ccccc1)c1ccc2c(c1)OCCCO2
inactive: [1] | [2] | [3] | [7] | [6]

O=C(/C=C/c1ccccc1)Nc1cccc(C(=O)O)c1
not listed: [4] | [9] | [10] | [11]
inactive: all other assays above

Cc1ccc(S(=O)(=O)N(C)C[C@@H]2Oc3cc(C#Cc4ccncc4)ccc3S(=O)(=O)N([C@H](C)CO)C[C@@H]2C)cc1
not listed: [7] | [8] | [10] | [11]
inactive: all other assays above

C[C@H](CO)N1C[C@H](C)[C@@H](CN(C)C(=O)C2CCCCC2)OCCCC[C@H](C)Oc2ccc(NS(=O)(=O)c3ccc(Cl)cc3)cc2C1=O
not listed: [7] | [8] | [10] | [11]
inactive: all other assays above

O=C(Nc1ccc(F)cc1)N1CCCCN2[C@@H](CO)[C@@H](c3ccc(C#Cc4ccccc4)cc3)[C@@H]2C1
inactive: [1] | [2] | [3] | [6] | [9]

C[C@@H]1CCCCO[C@H](CN(C)Cc2ccc(C(F)(F)F)cc2)[C@H](C)CN([C@@H](C)CO)C(=O)c2cc(NS(=O)(=O)c3ccc(F)cc3)ccc2O1
inactive: [1] | [2] | [3] | [5]

CCOc1ccc(C(=O)c2cc([N+](=O)[O-])ccc2N2CCOCC2)cc1
inactive: [1] | [3]

C[C@H]1CCCCO[C@H](CN(C)C(=O)C2CCCCC2)[C@@H](C)CN([C@@H](C)CO)C(=O)c2cc(NC(=O)Nc3ccc(F)cc3)ccc2O1
inactive: [1] | [2] | [3] | [7] -23.8% | [5] | [6] | [9]

Cc1nc(SCC(=O)Nc2nc3ccccc3s2)c(C#N)c(C)c1C
inactive: [1] | [2] | [3] | [8]

COc1ccc(/C=C/C(=O)c2cc(F)ccc2OC(=O)c2ccccc2C)cc1OC
inactive: [1] | [3]

COc1cc(/C=C2\SC(=S)N(CCC(=O)N3CCCCC3)C2=O)cc(OC)c1OC
inactive: [1] | [2] | [3] | [5]

CC(=O)Nc1ccc(S(=O)(=O)c2ccnc3cc(Cl)ccc23)cc1
inactive: [1] | [2] | [3] | [10] | [11]

COc1ccc(S(=O)(=O)Nc2ccc3c(c2)C(=O)N([C@H](C)CO)C[C@H](C)[C@H](CN(C)Cc2ccc(C(F)(F)F)cc2)OCCCC[C@H](C)O3)cc1
inactive: [1] | [2] | [3] | [4] | [6]

C=CCN1C(=O)/C(=C/c2ccc(OC(C)=O)c(OCC)c2[N+](=O)[O-])SC1=S
inactive: [1] | [3]

Cc1ccc(S(=O)(=O)Nc2ccc3c(c2)nc(CCN2CCCC2)n3C)cc1
inactive: [1] | [2] | [3] | [4] | [5] | [6]

COc1ccc(CN(C)C[C@H]2OCCCC[C@@H](C)Oc3ccc(NC(=O)Nc4ccc(F)cc4)cc3C(=O)N([C@@H](C)CO)C[C@@H]2C)cc1
inactive: [1] | [2] | [4] | [5]

CN(C)CCN(C(=O)/C=C/c1cccs1)c1nc2c(F)cc(F)cc2s1
inactive: [1] | [2] | [3] | [5] | [6]

COc1ccc(S(=O)(=O)N(C)C[C@H]2OCCCC[C@H](C)Oc3ccc(NS(=O)(=O)c4ccc(F)cc4)cc3C(=O)N([C@@H](C)CO)C[C@@H]2C)cc1
inactive: [1] | [2] | [4] | [5] | [6]

O=C(C[C@@H]1C[C@H]2c3cc(NS(=O)(=O)c4ccc(F)cc4)ccc3O[C@H]2[C@H](CO)O1)NCc1ccc(-c2ccccc2)cc1
inactive: [1] | [3]

COc1cccc(/C=N/Nc2ccc([N+](=O)[O-])cn2)c1O
inactive: [1] | [3]

CC(=O)Nc1ccc(-c2ccnc3c2CC(C(=O)NCc2ccccc2)O3)cc1 (stereo unspecified)
inactive: [1] | [3]

COC(=O)[C@H]1[C@@H](O)[C@@]2(O)c3c(OC)cc(OC)cc3O[C@@]2(c2ccc(OC)cc2)[C@@H]1c1ccc(F)cc1
inactive: [1] | [3]

O=C(C1CC1)N1C[C@@H]2N[C@H](C1)C2c1ccc(-c2ccccc2F)cc1 (stereo partly specified)
inactive: [1] | [3]

COc1cc2c(c(OC)c1OC)-c1ccc(SC)c(=O)cc1C(NC(=O)C(F)(F)F)CC2 (stereo unspecified)
inactive: [1] | [3]

CCCCCC(CC(=O)NO)C(=O)NC(C(=O)N1CCCC1CO)C(C)C (stereo unspecified)
inactive: [1] | [3]

COc1ccc(-c2cnc3c(NC=O)cc(-c4cccc(NS(C)(=O)=O)c4)cn23)cc1OC
inactive: [1] | [3]

O=C(Cn1ncc(Cl)c(Cl)c1=O)N1CCN(S(=O)(=O)c2ccc3ccccc3c2)CC1
inactive: [1] | [3]

Cn1nnnc1Sc1ncnc2scc(-c3ccsc3)c12
inactive: [1] | [3]

COc1cccc2c1C(=O)c1c(O)c3c(c(O)c1C2=O)C[C@@](O)(C(C)=O)C[C@@H]3O[C@H]1C[C@H](N)[C@H](O)[C@H](C)O1
inactive: [1] | [3]

C[C@H]1O[C@@H](O[C@H]2[C@@H](O)C[C@H](O[C@H]3[C@@H](O)C[C@H](O[C@H]4CC[C@@]5(C)[C@H](CC[C@@H]6[C@@H]5C[C@@H](O)[C@]5(C)[C@@H](C7=CC(=O)OC7)CC[C@]65O)C4)O[C@@H]3C)O[C@@H]2C)C[C@H](O)[C@@H]1O
inactive: [1] | [3]

Cc1cc(C)c2nc(SCC(=O)N3CC(=O)Nc4ccccc43)c(C#N)cc2c1
inactive: [1] | [3]

COc1ccc(NC(=O)C(=O)NCC2CCCN2S(=O)(=O)c2ccc(C)cc2)cc1 (stereo unspecified)
inactive: [1] | [3]

CC(=O)c1cc(NC(=O)c2cccc(C(F)(F)F)c2)c(=O)oc1C
inactive: [1] | [3]

CN1CCc2c(sc(NC(=O)c3ccc([N+](=O)[O-])o3)c2C(N)=O)C1
inactive: [1] | [3]

Cn1c(=O)[nH]c(=O)c2c1nc([N+](=O)[O-])n2Cc1ccccc1
inactive: [1] | [3]

CC(=NNc1cc(C)c2ccccc2n1)c1ccccn1
inactive: [1] | [3]

CC[C@@H]1CCC[C@@H](O)[C@@H](C)C(=O)O[C@H](C)[C@@H](C)C/C=C(C)/C(OC)=C\C(=O)N(C)C([C@@H](C)CC)C(=O)N(C)[C@@H](C(C)C)C(=O)N(C)[C@@H](COC)C(=O)N2CCC[C@H]2C(=O)N(C)[C@@H](C(C)C)C(=O)N2CCC[C@H]2C(=O)O1 (stereo partly specified)
inactive: [1] | [3]

Cc1cccc(N(C)S(=O)(=O)c2ccc(-c3cnc(C4CC4)o3)cc2)c1
inactive: [1] | [3]

O=C(/C=C/c1cccs1)NC(=S)NNC(=O)c1ccccc1O
inactive: [1] | [3]

COc1cc([C@@H]2c3cc4c(cc3[C@H](O)[C@H]3COC(=O)[C@H]23)OCO4)cc(OC)c1OC
inactive: [1] | [3]

O=C(COc1ccccc1-c1ccccc1)N/N=C/c1ccc2ccccc2c1
inactive: [1] | [3]

CCN(CC)S(=O)(=O)c1cccc(NC(=O)Nc2cccc(C(F)(F)F)c2)c1
inactive: [1] | [3]

Cc1ccc(S(=O)(=O)N2CCCCC2)cc1NC(=O)Cn1ncc(Cl)c(Cl)c1=O
inactive: [1] | [3]

Oc1ccc(Cc2ccccc2)c2cccnc12
inactive: [1] | [3]

O=C(CCS(=O)(=O)c1ccc(Cl)cc1)Nc1nc(-c2ccncc2)cs1
inactive: [1] | [3]

CC(=O)Nc1ccc(Sc2ccc([N+](=O)[O-])o2)cc1
inactive: [1] | [3]

O=C(NCCc1ccccc1F)c1ccc2c(c1)OCCO2
inactive: [1] | [3]

COc1cccc2c1C(=O)c1c(O)c3c(c(O)c1C2=O)C[C@@](O)(C(=O)CO)C[C@@H]3O[C@H]1C[C@H](N)[C@H](O)[C@H](C)O1
inactive: [1] | [3]

O=C(COC(=O)/C(=C/c1cccs1)c1cccs1)NC(c1ccccc1)c1ccccc1
inactive: [1] | [3]

COc1cc(-c2c(-c3cc(OC)c(OC)c(OC)c3)noc2C)ccc1F
inactive: [1] | [3]

O=c1[nH]nnc2c1ncn2C1OC(CO)C(O)C1O (stereo unspecified)
inactive: [1] | [3]

C=CC(=O)N1C/C(=C/c2ccc(F)cc2)C(=O)/C(=C\c2ccc(F)cc2)C1
inactive: [1] | [3]

CCCc1ccc(C(=O)O/N=C(\N)c2ccccn2)cc1
inactive: [1] | [3]
